Assay outcomes deposited in PubChem by National Center for Advancing Translational Sciences (NCATS).
Pf Dd2 growth: inhibitors of Plasmodium falciparum Dd2 growth; P. falciparum Dd2 growth, SYBR Green, 72 h; actives 4.3% (n = 120,000); Potency, µM (titrated, usually from 28.9 µM), actives largely listed as inhibitors; active = well fitted inhibition curve with a large enough effect; note: nearly all actives have a fitted effect of over 65% in size
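Infected erythrocytes (Dd2, 0.3% parasitemia, 2.5% hematocrit final) are added to compound in RPMI-1640/Albumax II medium, grown 72 h at 37C in low oxygen, then lysed with saponin/Triton-X containing SYBR Green and read by fluorescence.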
A number is an active result; – = inactive; ! = not confirmed by another sample. This is one part of a sample in which hits are shown more often than they occur.

SMILES | Pf Dd2 growth
C=CCN1CCN(C(=O)CCC[C@@H]2[C@H]3CCCN4CCC[C@@H](CN2Cc2ccccc2)[C@@H]34)CC1 | –
Cc1cc(N2CCN(c3cccc(C(F)(F)F)c3)CC2)n2nc(-c3ccccc3C)nc2n1 | 11µM
Cc1ccc(CSC2=Nc3ccccc3C3=NC(CC(=O)NCc4cccs4)C(=O)N23)c(C)c1 (stereo not given) | –
Cc1ccc2nc(C3CCCN(CC4CCCC4)C3)[nH]c(=O)c2c1 (stereo not given) | 8.9µM!
COc1cc(F)ccc1-c1cc2c(nc1-c1ccccc1)nc(C(=O)NCCN(C)C)n2C | 2.5µM
O=C(Nc1ccc2oc(-c3ccccc3F)nc2c1)c1ccccc1Cl | 4µM
COc1ccc(C(CNC(=O)COc2cc(C)cc(C)c2)N2CCOCC2)cc1 (stereo not given) | –
Cc1ccc(Cl)cc1N1CCN(C(=O)CCNS(=O)(=O)c2ccc3c(c2)CCN3C(=O)C2CC2)CC1 | –
CC1=NS(=O)(=O)N(C)C=C1C(=O)OCc1noc(-c2ccccc2C)n1 | –
CN(C)C[C@@H]1CN(S(C)(=O)=O)C[C@H]1NC(=O)CN1CCOCC1 | –
CCOc1ccccc1CN1CCN(c2ccnc(N)n2)CC1CCO (stereo not given) | –
CCC(=O)N1CCc2cc(Br)cc(S(=O)(=O)NCCc3cccc(C)c3)c21 | –
CC(C)c1noc(-c2cn(C3CCN(C(=O)c4cccc(C(F)(F)F)c4)C3)nn2)n1 (stereo not given) | 10µM
COc1ccc(-c2cc(=O)oc3c4c(ccc23)OCN(Cc2ccccc2)C4)cc1 | 0.891µM
Cn1cc([C@@H](NC(=O)C2CCN(Cc3ccco3)CC2)C2CC(O)C2)cn1 (stereo not given in full) | –
COCCn1c(=O)[nH]c2cc(C(=O)N3CCN(c4ccccc4)CC3)ccc2c1=O | –
CCc1ccccc1NC(=O)N1CCc2cc(OC)c(OC)cc2C1CC(=O)OC (stereo not given) | –
CNc1ncccc1C(=O)N[C@H](c1cccs1)C1CC(O)C1 (stereo not given in full) | –
COc1ccc(Cl)cc1NC(=O)c1cc(S(=O)(=O)N2CCC(C)CC2)cn1C | –
Cc1cc(NC(=O)N2CCCC(Cn3cnc4cccnc43)C2)ccc1Br (stereo not given) | 8.91µM
COc1ccccc1NC(=O)C1=C(C)Nc2nc(SCC(=O)c3ccc(C)cc3)nn2C1c1ccc(F)cc1 (stereo not given) | –
COc1ccc(NC(=O)C2(C)CCCCC(=O)N2)cc1F (stereo not given) | –
O=C(O)CCn1ncc2cc(OC3CCN(C(=O)CC4CC4)CC3)ccc21 | –
Cc1cnc(C(=O)N2CCCC(C(=O)NCc3ccccc3)CCNC(=O)CC2)cn1 (stereo not given) | –
COc1ccc(C(=O)N2CCC(C(NC(=O)c3ccccc3C)C(=O)NCC(C)C)CC2)cc1 (stereo not given) | –
SMILES | Pf Dd2 growth
COc1ccc(OC)c(CN2CCN(S(=O)(=O)c3ccccc3)CC2)c1 | –
N#Cc1ccc(CN2CC(CNC(=O)Nc3ccccc3)C3(C2)CN(c2ccccc2)C3)cc1 (stereo not given) | –
O=C(Cn1cc(S(=O)(=O)Cc2ccccc2Cl)c2ccccc21)NCc1ccccc1Cl | –
COc1ccc(-n2ncc(C(=O)NCCN3CCOCC3)c2C2CCN(C(=O)OC(C)(C)C)CC2)cc1 | –
CCc1nccc(CN2CCCC(CC3CC3)(C(=O)O)C2)n1 (stereo not given) | –
Cc1ccc(CN(Cc2ccco2)C(=O)COc2ccc(C)c(C)c2)cc1 | –
O=C(O)COc1ccc(-c2nccc3c2C(=O)N(Cc2cccc(C(F)(F)F)c2)CC(COc2ccc(OC(F)(F)F)cc2)O3)cc1 (stereo not given) | –
Cc1ccc(C(=O)Nc2cccn3nc(C4CCC4)nc23)cc1C | –
COc1ccccc1C(=O)N(Cc1ccco1)Cc1ccccc1F | –
CCCNC(=O)N1CCC[C@H](n2c(=O)n(CCOC)c3cccnc32)C1 | –
O=C(c1ccc(Cl)cc1)N1CCOCC2(CN(Cc3ccccc3)C2)C1 | –
O=C(CC(c1ccc(Cl)cc1)c1c[nH]c2ccc([N+](=O)[O-])cc12)N1CCOCC1 (stereo not given) | –
CO[C@H]1C(=O)N(C(C)C)[C@H]1C1CCN(C(=O)c2cccc(C#N)c2)CC1 | –
O=Cc1ccccc1-c1cc(F)cc(F)c1 | –
O=C1CCN(S(=O)(=O)c2ccccc2)CCCN(C(=O)c2ccc3ccccc3n2)CCN1 | 11µM
CC1=C(C(=O)Nc2ccc(C)cc2C)C(c2ccc[nH]2)n2ncnc2N1 (stereo not given) | –
Cc1nnc(-c2cc(N3C[C@@H](C)O[C@@H](C)C3)ccn2)n1C1CCCCC1 | –
O=C1N(Cc2ccccc2)c2ccccc2C12CCN([S+](=O)([O-])c1ccccc1)C2 (stereo not given) | –
CC(C)c1nc2c(c(-c3ccc(O)cc3)n1)CN(Cc1ccccc1)CC2 | –
Cc1ccc(-c2noc(CSc3nnc(Cc4ccccc4)n3-c3cccc(C)c3)n2)cc1 | –
Cc1ccncc1C(=O)N1C[C@@H](Oc2ccccc2)C[C@H]1C(=O)N1CCOCC1 | –
O=C(c1ccc(F)cc1)N1CCCC(c2noc(COc3ccccc3)n2)C1 (stereo not given) | –
O=C(c1cccc(Cl)c1)N1CCC(c2nn(-c3ccc(Cl)cc3)c(=O)[nH]2)CC1 | –
CCCCCC(=O)Nc1nc2c(s1)C[C@@H]1[C@](C)(CO)[C@H](O)CC[C@@]1(C)[C@@H]2CC(=O)NCc1cc(F)cc(F)c1 | 7.94µM
COC(=O)[C@@H]1C[C@@H](NS(=O)(=O)c2ccc(C(F)(F)F)cc2)CN1C | –
SMILES | Pf Dd2 growth
COc1cccc(N2C(=O)NC(=NC3CCCC3)C23CCCN(C(=O)c2ccccc2F)C3)c1 (stereo not given) | –
CN1CCN(C(=O)C[C@@H]2CCNC[C@@H]2Cc2cc(-c3ccccc3)on2)CC1 | –
COc1ccc(-c2nc3c(c(SCC(=O)Nc4cc(C)cc(C)c4)n2)Cc2c(CO)cnc(C)c2O3)cc1 | –
Cc1ccc(C(=O)N2CCC(N3C(=O)C(OCC4CC4)C34CCOCC4)CC2)cn1 (stereo not given) | –
COC1C(=O)N(C2CCN(C(=O)CCc3c[nH]c4ccccc34)CC2)C12CCOCC2 (stereo not given) | –
Cc1ccc(NC(=O)c2oc3ccc(S(=O)(=O)N4CCCCCC4)cc3c2C)cc1Cl | –
COc1cc(C2CC(=O)N(Cc3cccc(F)c3)c3ccccc3S2)cc(OC)c1OC (stereo not given) | 4.5µM
CCOC(=O)c1c(C)oc2nc(C)nc(NCC3CCN(Cc4cccc(Cl)c4)CC3)c12 | –
Clc1ccc(Nc2nc(-c3ccccc3)c3cc(Cl)ccc3n2)cc1 | –
Cc1ccc(CCNC(=O)c2ccc(CSc3nc4ccncc4n3Cc3ccc(F)cc3)cc2)cc1 | 4.5µM
O=C1OCC2(CCN(Cc3ccc(Cl)cc3)C2)N1Cc1ccccn1 (stereo not given) | –
O=C(CCC1CCCC1)Nc1ccc(-c2nnc3n2CCCC3)cc1 | –
COc1ccc(CN2CCC(CO)(CN3CCCC3)CC2)cc1OC | –
N#Cc1cccc(-c2ccnc(N[C@H]3CO[C@H]4[C@@H]3OC[C@@H]4NC(=O)c3ccccc3)n2)c1 | –
CC(=O)N1CCC(N2CC(Oc3cccc(C(=O)N4CCOCC4)c3)C2)CC1 | –
CCC(c1cnn(C)c1)n1ccnc1-c1ccc(SC)cc1 (stereo not given) | –
CCS(=O)(=O)c1ccccc1C(=O)N(Cc1cccnc1)c1nc2cc(C)c(C)cc2s1 | –
Cc1ccc(Nc2nnc(-c3ccc(C)c(S(=O)(=O)N4CCN(C)CC4)c3)c3ccccc23)c(C)c1 | 7.9µM
C[C@@H](NC(=O)C[C@@H]1c2nc(NC(=O)CC(C)(C)C)sc2C[C@@H]2[C@](C)(CO)[C@H](O)CC[C@]21C)c1ccccc1 | 11.2µM
N#Cc1cccc(C(=O)NC2CCN(c3cc(-c4ccc(F)cc4)[nH]n3)C2)c1 (stereo not given) | –
